Test results: PubChem BioAssay (NCI)
Compounds without any hit were thinned out: in the full panel of roughly 83,000, 20% have a hit.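 Plates (96-well) were seeded with cells, treated with compound at one concentration, and incubated for 48 hours before percent growth was determined.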

How the values were obtained:
Assay in all cases: NCI-60 one-dose screen, 48 h (100 = growth as untreated, 0 = no growth, -100 = all killed)
Conditions in all cases: 10 µM unless noted; active = growth percent below 10; inactive = the rest
NCI-H23 lung = test system: NCI-H23 lung
NCI-H226 lung = test system: NCI-H226 lung
NCI-H322M lung = test system: NCI-H322M lung
HOP-62 NSCLC = test system: HOP-62 NSCLC
NCI-H460 lung = test system: NCI-H460 lung
HOP-92 NSCLC = test system: HOP-92 NSCLC
A549/ATCC NSCLC = test system: A549/ATCC NSCLC
786-0 renal = test system: 786-0 renal
COLO 205 colon = test system: COLO 205 colon
DU-145 prostate = test system: DU-145 prostate
K-562 leukemia = test system: K-562 leukemia
MALME-3M melanoma = test system: MALME-3M melanoma
MDA-MB-231 breast = test system: MDA-MB-231 breast
RXF 393 renal = test system: RXF 393 renal
SF-268 CNS = test system: SF-268 CNS
SF-295 CNS = test system: SF-295 CNS
SF-539 CNS = test system: SF-539 CNS
UACC-257 melanoma = test system: UACC-257 melanoma
M14 melanoma = test system: M14 melanoma

Measured: growth

Oc1ccc(/C=N/Nc2nc3ccccc3s2)c(O)c1
inactive: NCI-H23 lung 56.8% | NCI-H226 lung 45% | NCI-H322M lung 11.9% | HOP-62 NSCLC 26.7% | NCI-H460 lung 10.9% | HOP-92 NSCLC 62.8% | A549/ATCC NSCLC 18% | 786-0 renal 38.3% | COLO 205 colon 89.3% | DU-145 prostate 32.4% | K-562 leukemia 30% | MALME-3M melanoma 52.4% | MDA-MB-231 breast 41.9% | RXF 393 renal 53.9% | SF-268 CNS 21.6% | SF-295 CNS 36.4% | SF-539 CNS 34.5% | UACC-257 melanoma 37.4% | M14 melanoma 27.1%

c1ccc(COc2ccc(Nc3ncnc4c3cnn4-c3ccccc3)cc2)cc1
inactive: NCI-H23 lung 109% | NCI-H226 lung 103% | NCI-H322M lung 84.1% | HOP-62 NSCLC 104% | NCI-H460 lung 93.7% | HOP-92 NSCLC 98.8% | A549/ATCC NSCLC 104% | 786-0 renal 100% | COLO 205 colon 107% | DU-145 prostate 104% | K-562 leukemia 90.3% | MALME-3M melanoma 92.8% | MDA-MB-231 breast 101% | RXF 393 renal 102% | SF-268 CNS 108% | SF-295 CNS 107% | SF-539 CNS 99.6% | UACC-257 melanoma 121% | M14 melanoma 101%

N#Cc1ccccc1C#Cc1ccccc1C#Cc1ccc(OCCCCCCOc2ccc(C#Cc3ccccc3C#Cc3ccccc3C#N)cc2)cc1
inactive: NCI-H23 lung 99.4% | NCI-H226 lung 102% | NCI-H322M lung 105% | HOP-62 NSCLC 103% | NCI-H460 lung 116% | HOP-92 NSCLC 91.6% | A549/ATCC NSCLC 94% | 786-0 renal 98.4% | COLO 205 colon 119% | DU-145 prostate 111% | K-562 leukemia 96.7% | MALME-3M melanoma 102% | MDA-MB-231 breast 88.5% | RXF 393 renal 97.7% | SF-268 CNS 115% | SF-295 CNS 106% | SF-539 CNS 97.6% | UACC-257 melanoma 103% | M14 melanoma 85.8%

N#Cc1c(-c2ccccc2)cc(-c2ccccc2)n(CCCC(=O)O)c1=O
inactive: NCI-H23 lung 91.3% | NCI-H226 lung 101% | NCI-H322M lung 95.3% | HOP-62 NSCLC 85.1% | NCI-H460 lung 103% | HOP-92 NSCLC 119% | A549/ATCC NSCLC 92% | 786-0 renal 99.6% | COLO 205 colon 109% | DU-145 prostate 111% | K-562 leukemia 94.1% | MALME-3M melanoma 96.5% | MDA-MB-231 breast 94.9% | RXF 393 renal 91.5% | SF-268 CNS 102% | SF-295 CNS 93.2% | SF-539 CNS 102% | UACC-257 melanoma 96.5% | M14 melanoma 96%

CC(=O)N1N=C(c2ccc(Nc3nc(NCCO)nc(NCCO)n3)cc2)CC1c1ccc(Cl)cc1 (configuration not stated)
inactive: NCI-H23 lung 95.6% | NCI-H226 lung 103% | NCI-H322M lung 89.3% | HOP-62 NSCLC 93.7% | NCI-H460 lung 101% | HOP-92 NSCLC 109% | A549/ATCC NSCLC 78.6% | 786-0 renal 89% | COLO 205 colon 102% | DU-145 prostate 98.6% | K-562 leukemia 119% | MALME-3M melanoma 91% | MDA-MB-231 breast 92.5% | RXF 393 renal 108% | SF-268 CNS 100% | SF-295 CNS 96.6% | SF-539 CNS 90.2% | UACC-257 melanoma 91.8% | M14 melanoma 98.9%

O=C(CC1Sc2ccccc2NC1=O)NNc1cccc(Cl)c1Cl (configuration not stated)
inactive: NCI-H23 lung 77% | NCI-H226 lung 73.9% | NCI-H322M lung 73.5% | HOP-62 NSCLC 84.6% | NCI-H460 lung 66.2% | HOP-92 NSCLC 24.4% | A549/ATCC NSCLC 92.3% | 786-0 renal 95.3% | COLO 205 colon 82.2% | DU-145 prostate 108% | K-562 leukemia 89.1% | MALME-3M melanoma 54.6% | MDA-MB-231 breast 83.5% | RXF 393 renal 97.6% | SF-268 CNS 91.4% | SF-295 CNS 92.4% | SF-539 CNS 67.3% | UACC-257 melanoma 99.1% | M14 melanoma 112%

COc1cc(C2=NN(C=O)C(c3cccc(Nc4ccnc5cc(Cl)ccc45)c3)C2)cc(OC)c1OC (configuration not stated)
inactive: NCI-H23 lung 77% | NCI-H226 lung 68.9% | NCI-H322M lung 91.1% | HOP-62 NSCLC 73% | NCI-H460 lung 83.4% | HOP-92 NSCLC 53.9% | A549/ATCC NSCLC 61.8% | 786-0 renal 65.2% | COLO 205 colon 66.1% | DU-145 prostate 80.2% | K-562 leukemia 46.5% | MALME-3M melanoma 89.3% | MDA-MB-231 breast 76.5% | RXF 393 renal 72.2% | SF-268 CNS 74.2% | SF-295 CNS 66.8% | SF-539 CNS 91.7% | UACC-257 melanoma 73.2% | M14 melanoma 64.1%

N#Cc1c(-c2ccccc2)cc(-c2ccccc2)n(CCC(=O)O)c1=O
inactive: NCI-H23 lung 72.9% | NCI-H226 lung 69.2% | NCI-H322M lung 91.2% | HOP-62 NSCLC 51.9% | NCI-H460 lung 45.3% | HOP-92 NSCLC 74.8% | A549/ATCC NSCLC 46.6% | 786-0 renal 62.6% | COLO 205 colon 61.2% | DU-145 prostate 81.5% | K-562 leukemia 14.7% | MALME-3M melanoma 51.4% | MDA-MB-231 breast 58.9% | RXF 393 renal 53% | SF-268 CNS 67.4% | SF-295 CNS 37.3% | SF-539 CNS 62.5% | UACC-257 melanoma 55.5% | M14 melanoma 25.5%
